Pf growth 96h: P. falciparum growth inhibition at 96 hours; P. falciparum luciferase reporter growth, 96 h; AID 504834; Potency, µM (series often up to 28.7 µM), for the others: at the top dose activity change, negative = inhibition, usual class: inhibitors; hit rate 6.9% among 320,000; note: % is set by controls: 0 for no effect and ±100 for the full control effect
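Plates of compound plus infected erythrocytes (2% hematocrit, 0.05% parasitemia final) incubate 96 hours, 37 C, 5% CO2. Detection reagent added; reduced luminescence from the parasites' luciferase reporter flags inhibition.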
NS1 inh: blocks influenza NS1 protein function; Potency, µM (top dose mostly 46.1 µM), for inactives: top-dose activity, positive = more growth; hit rate 0.4% among 270,000; AID 2326; calls by dose curve; note: actives are rising curves; nearly all actives have a fitted effect of over 50% in size
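A cell-based growth assay was used: compounds that relieve NS1-induced slow growth of budding yeast raise OD600. Assay medium was yeast nitrogen base with ammonium sulphate and -URA supplement, pH 6.0, with 2% galactose.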
Pf growth 48h: inhibits P. falciparum growth in the first generation, 48 h; P. falciparum luciferase growth in erythrocytes, 48 h; AID 504832; Potency, µM (series often up to 28.7 µM), for inactives: at the highest dose activity change, negative = inhibition, hits mostly inhibitors; hit rate 5.9% among 310,000; note: % is set by controls: 0 for no effect and ±100 for the full control effect
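Growth was read as firefly luciferase luminescence after a 48 h, 37 C, 5% CO2 exposure of compounds to reporter-bearing P. falciparum cultures (0.1% parasitemia, 2% hematocrit final) in Albumax-supplemented RPMI 1640.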
SARS PLpro yeast: blocks SARS-CoV papain-like protease in a yeast assay. hit rate 0.19% among 330,000. AID 485353. S. cerevisiae expressing SARS-CoV PLpro, growth rescue. Potency, µM (series often up to 32.9 µM), for the others: at the top dose activity, positive = growth rescue, most hits filed as activators; calls by dose curve; note: 0% is about no effect; nearly all actives have a fitted effect of over 55% in size
An asterisk follows results filed as active; i = inactive; ? = inconclusive; / = no result shown. Compounds with a hit are over-represented: about 10% of the library has one in this group of screens. Unless noted, calls come from the whole dose curve; as a rule, active = well fitted inhibition curve with a large enough effect; inconclusive = small, poorly fitted or top-dose-only effect, or another doubt; inactive = no such curve, though single readings can be large or run the other way. Potency is the fitted concentration of half-maximal effect.

SMILES	Pf growth 96h	NS1 inh	Pf growth 48h	SARS PLpro yeast
CC(C)Cc1cc(C(=O)N2CCCC(C(=O)c3cc(F)ccc3F)C2)no1 (configuration not stated)	4.7µM*	5%	7%	0%
CC[C@]12c3[nH]c4ccc(Cl)cc4c3CCN1C(=O)[C@@H](CC(=O)NCCCn1ccnc1)C[C@@H]2C(=O)N1CCN(C(=O)C2CC2)CC1	/	/	/	0%
O=C1C2C(c3ccccc3)CC=CC2[C@H](c2ccc(C(F)(F)F)cc2)N1Cc1ccccc1 (some centres not stated)	?	-57%	3.3µM*	-8%
O=C1Nc2ccccc2CCC1Sc1nnc(-c2ccc(Cl)cc2)s1 (configuration not stated)	?	6%	13µM*	0%
CC(=O)Nc1ccc(NC(=O)C(Cc2ccccc2)NC(=O)C2CCC(C)CC2)cc1 (configuration not stated)	0.33µM*	1%	3%	19%
CC(C)C(c1nnnn1C1CCCCC1)N1CCN(c2ncccn2)CC1 (configuration not stated)	/	-42%	13%	6%
CC1=NN(C(N)=S)C(=O)C1N=Nc1ccc(O)cc1 (configuration not stated)	23%	6%	48%	-1%
Cc1cc(-c2nnco2)c(C)n1-c1ccc(F)cc1	-3%	-49%	64%	9%
CCOc1ccccc1-c1cc(-c2n[nH]c(=S)n2CC)c2ccccc2n1	1.7µM*	8%	1.9µM*	24%
CN1CCN(C(=O)c2cccc(-c3cc(O)c4ncccc4c3)c2)CC1	10µM*	/	10µM*	6%
O=C(COC(=O)Cc1n[nH]c(=O)c2ccccc12)NNC(=O)c1ccc(Cl)cc1	2%	/	0%	3%
Cn1nccc1C(=O)N1CCCC(Nc2ccc(F)cc2)C1 (configuration not stated)	?	4%	13%	0%
COc1ccc(C)cc1NC(=O)CCNS(=O)(=O)c1cccc2nonc12	21%	-5%	0%	-8%
COc1cc(Br)c(C(C)NC(=O)c2cccc(Br)c2)cc1OC (configuration not stated)	1.7µM*	-8%	1.9µM*	1%
COc1ccc(S(=O)(=O)NCC(c2ccc(F)cc2)N2CCN(C)CC2)cc1 (configuration not stated)	-4%	/	-19%	-2%
COc1ccc(S(=O)(=O)N2CCCCCC2)cc1	/	-14%	-8%	5%
COCCN1C(=O)N[C@@H](c2ccco2)C(C(C)=O)=C1C	-3%	8%	-15%	4%
CCOc1ccc(OCC(O)CNC2CCN(Cc3ccccc3)CC2)cc1 (configuration not stated)	2.3µM*	-2%	2.6µM*	3%
CCOC(=O)N1CCN(C(=O)c2cn(C)c3ccc(S(=O)(=O)N4CCOCC4)cc3c2=O)CC1	12µM*	-6%	9%	-5%
C=CCN(c1ccccc1)S(=O)(=O)c1cccc(C(=O)NCc2ccco2)c1	/	/	/	0%
O=C(CSc1nnc(-c2ccccc2Br)o1)N1CCc2ccccc2C1	3.3µM*	-83%	8%	8%
COc1cc(C(=O)NC(C)c2cccc3ccccc23)cc(OC)c1OC (configuration not stated)	-13%	-6%	?	-1%
COc1ccc2nc(NC(=O)C3CCCN(S(=O)(=O)c4cccc5nonc45)C3)sc2c1 (configuration not stated)	88%	-32%	13µM*	-4%
Brc1ccc(/C=N/Nc2nncc(-c3ccccc3)n2)o1	?	/	-18%	1%
O=C(CC1OC(=O)c2ccccc21)Nc1cc(Cl)ccc1N1CCOCC1 (configuration not stated)	/	/	/	-1%
SMILES	Pf growth 96h	NS1 inh	Pf growth 48h	SARS PLpro yeast
CC12CCC(=O)N1C(C(=O)Nc1ccc(F)cc1)CS2 (configuration not stated)	0%	-2%	13%	-1%
CN(C)CCOc1ccccc1Cc1ccccc1	?	-6%	?	-1%
COc1ccc(-n2c(SCC(=O)Nc3cccc4ccccc34)nc(O)cc2=O)cc1	0.29µM*	25%	2.1µM*	0%
Cc1nc2sccc2c(=O)n1-c1cccc(Cl)c1	0%	1%	3%	14%
CCCCCc1c(C)nc(NCc2ccccc2)[nH]c1=O	/	-62%	2.1µM*	-3%
CCOC(=O)Cc1csc(NC(=O)c2ccc(Br)cc2)n1	14%	-12%	21%	-12%
O=C(CSc1ccsc1[N+](=O)[O-])NCc1ccco1	?	/	12µM*	-2%
CCC1CCc2c(sc3nc(SCC(=O)NCc4ccco4)n(-c4ccccc4)c(=O)c23)C1 (configuration not stated)	-28%	10%	12µM*	-6%
O=C(CCc1nnc(C2(c3ccc(Cl)cc3)CCC2)o1)N1CCCC(O)C1 (configuration not stated)	?	-3%	13%	15%
